ALOX12 inh: ALOX12 (human) lipoxygenase inhibition; purified 12hLO, xylenol orange hydroperoxide absorbance; Potency, µM (highest dose often 108 µM), for inactives: at the top dose activity change, negative = inhibition, hits mostly inhibitors; hit rate 1.1% among 580,000; AID 1671190; further: on the % scale 0 is the no-effect control and ±100 the full control effect
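Purified human 12hLO at 150 nM in 25 mM Hepes, 0.01% Triton X-100, pH 7.0, preincubated 15 min at room temperature with compound. Reaction started with 40 uM arachidonic acid, 30 min at room temperature. Hydroperoxide measured by Fe-xylenol orange, 573/405 nm absorbance ratio.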
G9a block: blocks human histone lysine methyltransferase G9a | Q96KQ7 | AID 504332 | hit rate 8.8% among 350,000 | G9a H3K9 monomethylation, AlphaScreen, 2 h | Potency, µM (titrated, usually from 102 µM), inactives show top-dose activity, negative = inhibition, most hits filed as inhibitors; further: on the % scale 0 is the no-effect control and ±100 the full control effect; nearly all actives have a fitted effect of over 75% in size
Target sequence (Q96KQ7 913-1193 limits assumed): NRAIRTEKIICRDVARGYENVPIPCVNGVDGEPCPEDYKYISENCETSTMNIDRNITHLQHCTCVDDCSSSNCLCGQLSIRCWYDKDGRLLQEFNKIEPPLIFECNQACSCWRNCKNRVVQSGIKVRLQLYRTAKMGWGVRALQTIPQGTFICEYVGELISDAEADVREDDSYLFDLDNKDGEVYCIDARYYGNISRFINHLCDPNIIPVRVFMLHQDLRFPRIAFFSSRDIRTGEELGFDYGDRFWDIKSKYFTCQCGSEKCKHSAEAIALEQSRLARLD
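Methyltransferase reactions run at room temperature for 2 h (20 nM enzyme, 500 nM biotin-H3K9 peptide, 20 uM SAM) after a 15 min compound preincubation; product detected by AlphaScreen beads and anti-H3K9me1 antibody.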
BAZ2B inh: inhibitors of human BAZ2B bromodomain; Q9UIF8; AlphaScreen BAZ2B-H3K14Ac peptide displacement; Potency, µM (highest dose often 114 µM), inactives show top-dose activity change, negative = inhibition, hits mostly inhibitors; hit rate 4.4% among 360,000; further: on the % scale 0 is the no-effect control and ±100 the full control effect; nearly all actives have a fitted effect of over 60% in size
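BAZ2B 50 nM plus b-H3(5-23)K14Ac 50 nM, PBS pH 7.4/0.01% Tween-20, 30 min RT; compound added (max 110 uM), 30 min RT; streptavidin donor/Ni-chelate acceptor beads 10 ug/mL final, 20 min dark; AlphaScreen read.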
Sfp inh: blocks B. subtilis Sfp PPTase activity; hit rate 3.5% among 310,000; Q9F4F7; Potency, µM, inactives show largest response in the series, negative = inhibition, usual class: inhibitors; Biochemical Sfp PPTase activity, qHTS;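 further: the enzyme is Sfp with the accession as filed and its product quenches rhodamine fluorescence; 0% = enzyme reaction without inhibitor and -100% = no enzyme wells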
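Compounds were incubated with enzyme (final 15 nM) for 15 min at room temperature before substrate addition started the reaction. Fluorescence at 525 nm excitation, 598 nm emission was recorded immediately and after 30 minutes.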
JMJD2A Tudor: blocks the human JMJD2A Tudor domain | O75164 | AlphaScreen JMJD2A-Tudor / H3K4me3 peptide binding | Potency, µM (highest dose often 114 µM), inactives show at the top dose activity change, negative = inhibition, actives largely listed as inhibitors | hit rate 4.4% among 390,000; further: on the % scale 0 is the no-effect control and ±100 the full control effect; nearly all actives have a fitted effect of over 50% in size
HP1b binding inh: inhibitors of HP1-beta chromodomain binding to methylated histone tails. AlphaScreen HP1-beta / biotin-H3K9me3 peptide binding. Potency, µM (highest dose often 114 µM), without a hit: at the highest dose activity change, negative = inhibition, hits mostly inhibitors. hit rate 0.56% among 390,000. AID 540317; further: nearly all actives have a fitted effect of over 70% in size
Target sequence (P83916 whole entry, looked up): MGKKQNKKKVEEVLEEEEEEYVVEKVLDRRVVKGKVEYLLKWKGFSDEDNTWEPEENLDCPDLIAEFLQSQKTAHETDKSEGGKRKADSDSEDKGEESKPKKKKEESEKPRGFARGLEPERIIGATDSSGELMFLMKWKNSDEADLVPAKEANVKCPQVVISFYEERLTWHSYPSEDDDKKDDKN
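Compound inhibition of the preformed complex between 50 nM HP1-beta and 50 nM biotinylated H3K9me3 peptide was read by AlphaScreen. Buffer was PBS pH 7.4 with 0.01% Tween-20. Incubations ran 30 min at room temperature, with 10 ug/mL donor/acceptor beads.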
Active calls of the source: *; ? = inconclusive; / = no result given; [ ] = dose if it differs, or a comment. Shown are actives, neighbours in structure and some others; about 8.7% of the full set was active somewhere. The call rests on the fitted dose curve; in most records, active means well fitted curve in the direction sought with a large enough effect; inconclusive means small, poorly fitted or top-dose-only effect, or another doubt; inactive means no such curve, though single readings can be large; an effect the other way counts as inactive or inconclusive. Potency means the concentration at half of the fitted maximal effect.

SMILES	ALOX12 inh	G9a block	BAZ2B inh	Sfp inh	JMJD2A Tudor	HP1b binding inh
Cc1cnc2c(S(=O)(=O)NCC3CCOC3)cccc2c1 (centres undefined)	-30%	/	/	/	/	/
CCNC(=O)COc1ccc(NC(=O)c2nn(CC)c(=O)c3ccccc23)cc1	40%	/	/	/	/	/
COC[C@@H]1CN(C(=O)Cc2ccccc2Cl)C[C@H]1c1ccncc1	33%	/	/	/	/	/
CCOCCCn1c(=S)[nH]c2cc(C(=O)N3CCN(C)CC3)ccc2c1=O	-18%	?	?	-25%	22µM*	15%
COc1ccccc1-n1c(CNC(=O)c2ccc(S(=O)(=O)N3CCCCC3)cc2)n[nH]c1=S	-27%	22µM*	-16%	3%	8.9µM*	20%
CCC(=O)OC1=C(C(C)=O)N(Cc2ccccc2)S(=O)(=O)c2ccccc21	5%	?	-30%	/	50µM*	28%
Cn1c(=O)nc2n(Cc3ccccc3)c3ccccc3cc-2c1=O	?	8.9µM*	2%	-27%	-10%	14%
COc1ccc2c(=O)n(CC(=O)N(C)Cc3cc(C)no3)ccc2c1OC	44%	/	/	/	/	/
Cc1ccc(S(=O)(=O)Nc2nc(C)c(NC(=O)Nc3ccc(Cl)cc3Cl)s2)cc1	2µM*	?	-35%	35µM*	-25%	-21%
CCCCCCC(=O)Nc1c(O)c2ccccc2[nH]c1=O	0%	?	?	50µM*	-3%	40%
CCOc1nc(NCc2ccco2)nc(Nc2ccccc2F)n1	-11%	-5%[59 µM]	2%	19%	-4%	32%
CC(C)(CNC(=O)C1CCN(S(=O)(=O)c2cc([N+](=O)[O-])ccc2Cl)CC1)N1CCOCC1	-9%	?	5%	/	-15%	17%
Cn1c(=O)c2c(nc(NCc3ccccc3)n2Cc2ccc(Br)cc2)n(C)c1=O	65%	/	/	/	/	/
CN(C)c1ccc(C(CNS(=O)(=O)c2ccc3ccccc3c2)c2c[nH]c3ccccc23)cc1 (centres undefined)	?	10µM*	13µM*	9%	28µM*	?
COCC(=O)/C=C1\Sc2ccccc2N1C	-10%[57.4 µM]	-21%[59 µM]	9%	-20%	-16%	31%
O=C(NCCCN1CCN(c2ccccc2)CC1)c1sc2ncccc2c1-n1cccc1	-21%	-30%[59 µM]	?	/	?	-16%[57 µM]
CCCC(=O)Nc1ccccc1NC(=O)c1cc(OC)c(OC)c(OC)c1	8%	89µM*	4%	3%	-6%	37%
CC(C(=O)NC1C(=O)N2C(C(=O)O)=C(CSc3nnnn3C)CSC12)n1cc(Br)cn1 (centres undefined)	-14%	28µM*	50µM*	10%	-23%	21%
CN(C)CCCN(C(=O)/C=C/c1cccs1)c1nc2ccc(F)cc2s1	?	?	/	-27%	38%	47%
NC(=O)c1ccc(NC(=O)CNCc2ccccc2Cl)cc1	?	-36%	-1%	15%	4%	37%
Cc1ccc(C(=O)Nc2ccc(N3CCCCC3)cc2)cc1	8%	/	/	/	-20%	21%
Cc1ccc(-n2nc(C)cc2NC(=O)c2ccc(C)s2)cc1	-16%	79µM*	10%	-4%	7%	26%
Cc1cc2cc(CNC(=O)Nc3ccccc3)ccc2n1C	10%	32µM*	4%	11%	?	?
COc1cccc2sc(N(C)c3ccccc3)nc12	0%	-38%	0%	71µM*	-3%	30%
COc1ccc(-c2cc(C(=O)N3CCN(c4ccccc4O)CC3)c3ccccc3n2)cc1	-8%	?	-38%	/	-33%	14%
SMILES	ALOX12 inh	G9a block	BAZ2B inh	Sfp inh	JMJD2A Tudor	HP1b binding inh
Oc1ccc(CN2CCN(Cc3ccccc3)CC2)c2cccnc12	-19%	3%[59 µM]	-1%	19%	40µM*	?
CSc1c[n+]2c(n1C)CCC2	45µM*	?	13%	10%	32µM*	6%
COc1cc(/C=C2/C(=O)NN(c3ccccc3)C2=O)cc(Br)c1O	0%	40µM*	?	-11%	?	-24%
COc1ccc(C(CCNCc2ccc(F)cc2)c2ccc(F)cc2)cc1 (centres undefined)	?	?	1%	56µM*	9%	76%
CCOc1cc(/C=C2\C(=O)NN(c3ccccc3)C2=O)cc([N+](=O)[O-])c1O	?	32µM*	?	0%	50µM*	40µM*
Cc1cc2oc(C(=O)NCC(c3cccs3)N3CCOCC3)cc(=O)c2cc1Cl (centres undefined)	-4%	/	/	/	/	/
Cc1cccc(C)c1NC(=O)CCCN1CC(C)OC(C)C1 (centres undefined)	22%	-6%	11%	15%	2%[11.4 µM]	49%
O=C(O)c1ccccc1NC(=S)NC(=O)c1sc2ccccc2c1Cl	19%	10µM*	-2%	45µM*	?	-7%
NC(=O)CCc1nnc(SCC(=O)c2c[nH]c3ccccc23)n1C1CC1	-15%	/	/	/	/	/
CN1CCOC(CNC(=O)Cc2ccccc2F)C1 (centres undefined)	13%	/	/	/	/	/
COc1ccc(-c2ccc3nc(-c4cccc(Cl)c4)oc3c2)c(OC)c1OC	-7%	/	/	/	/	/
N#CC1=C(N)N(c2ccc(F)cc2)C2=C(C1c1ccc(O)cc1)S(=O)(=O)CC2 (centres undefined)	?	4µM*	35µM*	-92%	32µM*	40µM*
N#Cc1c(Cl)nc(SCc2ccccc2)nc1-c1ccccc1	/	/	79µM*	-60%	/	/
CCCS(=O)(=O)N1CCC(C(=O)N2CCCCCCNC(=O)CC2)CC1	35%	/	/	/	/	/
COc1ccc(C(=O)NCCn2c(C)cnc2-c2ccncc2)cc1	35%	/	/	/	/	/
Cc1ccccc1NC(=O)c1ccc2c(c1)N(C)C1CCCN1C2=O (centres undefined)	-6%	/	/	/	/	/
COC(=O)CCC(=O)c1oc2ccc(Br)cc2c1N	-27%	-8%[59 µM]	7%	2%	-5%	12%
COc1ccc(-c2nn(-c3ccccc3)cc2C(=O)NCC(C)(C)N2CCOCC2)cc1OC	-5%	/	/	/	/	/
Cc1c(Cl)cnc(NC(=O)COC(=O)CNC(=O)c2ccccc2)c1Cl	?	/	/	/	-27%	13%
CC(/C=N/NC(=O)c1ccc(CN2c3cccc4cccc(c34)S2(=O)=O)cc1)c1ccccc1 (centres undefined)	17%	11%	9%	7%	-11%[57.1 µM]	5%

Screening results as filed in PubChem BioAssay.
